# TDP-43 yeast inh: rescues yeast growth from TDP-43 toxicity | Potency, µM (top dose mostly 46.1 µM), for the others: at the highest dose growth rescue (activation), actives largely listed as activators | actives 1.8% (n = 410,000) | TDP-43 expressing yeast growth rescue, BacTiter-Glo, 24 h; also: % of control where 0% means no effect; nearly all actives have a fitted effect of over 50% in size
#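 Luminescence from BacTiter-Glo reports growth of TDP-43-expressing yeast after 24 hr at 30 deg C with compound. Cells were raffinose-pregrown to mid-log, then seeded in galactose medium at OD600=0.02.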
# FUS yeast rescue: rescues growth of FUS-expressing yeast; S. cerevisiae FUS-expressing, growth rescue, OD600, 24 h; Potency, µM (doses to about 76.6 µM), usual class: activators; actives 0.24% (n = 390,000);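 also: plate controls were DMSO vehicle for no effect and reference control for full effect; nearly all actives have a fitted effect of over 55% in size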
#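 FUS-expressing yeast, raffinose-pregrown, induced in 2% galactose minimal medium at OD 0.005; compounds in a dilution series, 24hr at 30C. Growth restoration read as absorbance at 600 nm. CP55940 positive control, DMSO negative.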
# aSyn yeast inh: inhibitors of alpha-synuclein toxicity in yeast; Yeast expressing alpha-synuclein, growth rescue, BacTiter-Glo, 24 h; Potency, µM (series often up to 46.1 µM), for the others: top-dose growth rescue (activation), most hits filed as activators; actives 0.14% (n = 370,000); AID 652106; also: % of control where 0% means no effect; nearly all actives have a fitted effect of over 65% in size
#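 Readout is rescue of growth in alpha-synuclein-expressing yeast, so inhibitors of toxicity appear as activators. Growth after 24 hr at 30 deg C in galactose medium is quantified by luminescence.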
# Abeta yeast res: compounds reversing amyloid beta toxicity in yeast; Potency, µM (doses to about 46.1 µM), hits mostly activators; yeast expressing A-beta42, growth rescue, OD600, 48 h; response scale: 0% DMSO, 100% iron-clioquinol control; actives 0.063% (n = 410,000); also: nearly all actives have a fitted effect of over 55% in size
#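 Growth rescue measured by 600 nm absorbance after 48 h yeast culture at 30 C with compound. Values normalized between DMSO and an equimolar ferric chloride plus clioquinol control.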
# An asterisk follows results filed as active; i = inactive; ? = inconclusive; / = not tested or not shown; ! = not confirmed by another sample; [ ] = dose if it differs, or a comment. Compounds with a hit are over-represented: about 2.1% of the library has one in this group of screens. Calls follow the shape of the dose curve; as a rule, active = well fitted curve in the direction sought with a large enough effect; inconclusive = small, poorly fitted or top-dose-only effect, or another doubt; inactive = no such curve, though single readings can be large; an effect the other way counts as inactive or inconclusive. Potency is read from the fitted curve at half-maximal effect.
SMILES,TDP-43 yeast inh,FUS yeast rescue,aSyn yeast inh,Abeta yeast res
O=C(c1ccc(Cl)cc1)N1CCN(C(=O)c2ccco2)CC1,-4%,i,2%,i
CCOc1ccccc1NC(=O)CSc1nnc(-c2ccco2)o1,13µM*,i,0%,i
Cc1cccc(OC(=O)CSc2nnc(-c3ccc4c(c3)OCO4)o2)c1C,13%,i,/,i
CCOc1ccc(NC(=O)c2nc(S(=O)(=O)Cc3ccccc3F)ncc2Cl)cc1,?,i,11µM*!,i
c1ccc(OCc2nn3c(-c4ccccn4)nnc3s2)cc1,14µM*,i,0%,i
COc1ccc(NC(=O)Cn2cc(S(=O)(=O)c3ccccc3)c(=O)c3cc(C)ccc32)cc1Cl,11%,i,/,i
Oc1ccccc1-c1cc(-c2ccc(F)cc2)n[nH]1,3.5µM*,i,-17%,i
CCCC(=O)N1CCC[C@]2(CC[C@@H](CCC(C)=O)O2)C1,/,i,/,/
O=C([C@@H]1C[C@H]1c1ccccc1)N1CC[C@H]2[C@H](CCCN2Cc2ccc(F)cc2)C1,/,i,/,/
COc1ccc(CNC(=O)c2cnc(N3CCCC3)nc2C)c(OC)c1,36%,i,/,i
COc1cccc(OCc2cc(C3Nc4ccccc4C(=O)N3c3ccccc3)ccc2OC)c1 (configuration not stated),/,/,17%,/
COc1ccc(CNC(=O)O[C@H]2CC[C@@]34CCCN3C(=O)CCC[C@H]4C2)cc1,/,i,/,/
Cc1ccc(CSc2nnc(-c3ccccn3)n2Cc2cccs2)cc1,35µM*,?,12%,i
CCC(NC(=S)NCc1ccc(F)cc1)c1ccccc1 (configuration not stated),16%,i,-2%,11µM*
O=C(CCSCc1ccccc1Cl)N1CCN(c2ccc(F)cc2)CC1,16µM*,?,/,i
Cc1cccc(C(=O)NC(=S)NNC(=O)c2ccccc2Cl)c1,-40%,/,10µM*,?
COC(=O)CSc1cnc2ccccc2n1,0%,i,-10%,i
CN(C)c1ccc(/C=C/c2cnnc3ccccc23)cc1,/,/,-30%,/
CS(=O)(=O)c1ccc(C(=O)OCC#CCSc2nnc(-c3cccc4ccccc34)o2)cc1,/,i,/,/
COc1ccc(N=c2nc(-c3ccc(C)cc3)n(-c3ccccc3)s2)cc1,/,/,-22%,/
Cc1ccnc2nc(C(=O)OCCOc3cccc(Br)c3)nn12,16µM*,i,-13%,?
O=C(NCc1ccccc1C(F)(F)F)C1CC(c2ccccc2[N+](=O)[O-])=NO1 (configuration not stated),13µM*,i,4%,i
O=C(CCn1c(=O)sc2ccccc21)Nc1nc2ccccc2s1,28µM*,i,12%,i
COc1ccc2c(c1)CCCC2NS(=O)(=O)OCC(Cl)(Cl)Cl (configuration not stated),35µM*,i,-3%,i
Cc1ccccc1N1C(=O)c2cccc3cccc(c23)C1=O,20µM*,i,-22%,i
SMILES,TDP-43 yeast inh,FUS yeast rescue,aSyn yeast inh,Abeta yeast res
CCCC1CCC2(CCCN2CCOC(=S)NCc2cccc(C)c2)CC1 (configuration not stated),/,i,/,/
O=C(CCCn1c(=O)c2cccn2c2cccnc21)NCCc1ccc(Cl)cc1,22µM*!,i,-11%,i
COc1cccc(NC(=O)c2cnn(-c3ccccc3)c2C)c1,20µM*,i,3%,i
CC(=O)N1CCN(C2=NC(=O)C(=C3CCCCC3)S2)CC1,-16%,i,-7%,i
Oc1ccc(C[C@H]2CN([C@@H](Cc3ccccc3)CN3CCCC3CN3C(=S)NC[C@@H]3Cc3ccccc3)C(=S)N2CC2CCCCC2)cc1 (some centres not stated),27%,?,-34%,i
Cc1ccc(C)c2c1cc(C)c1nnc(SCC(=O)c3cccs3)n12,22µM*,i,16%,i
CCc1cccc(NC(=S)N(CCN(C)C)C(C)c2ccncc2)c1 (configuration not stated),9%,i,-5%,i
CCn1c(SCC(=O)Nc2ccc(C(C)C)cc2)nnc1-c1ccc(C(C)(C)C)cc1,/,i,/,/
Cc1cc(Cl)ccc1-c1nc(NC(C)C)nc2ccsc12,35µM*,i,?,i
COc1ccc(CNc2oc(COc3ccc(Cl)cc3)nc2C#N)cc1,?,/,16%,i
Cc1cccc(C)c1NC(=O)C1CCN(c2ncccn2)CC1,/,i,/,/
CCC(=O)N1c2ccc(S(=O)(=O)N3CCN(c4ccccc4Cl)CC3)cc2CC1C (configuration not stated),35µM*,?,8%,i

# Compound activity (PubChem)
